# According to PubChem BioAssay (NCI):
# This is part of a sample that, as a whole, favours compounds with a hit. Of some 79,000 tested, about 15% had one in any assay. Unmarked numbers belong to inactive results. Active and inactive are the calls of the source. Rule as the data show it: active = growth inhibition above about 70%; inactive = the rest.
# Legend:
# [1] = NCI Yeast Anticancer Drug Screen. Data for the rad50 strain (AID 155);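 also: 0% = growth of vehicle-only cultures of the same strain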; details: S. cerevisiae rad50 strain growth inhibition; at 50.0 µM; stronger effect = higher value
# Procedure, shortened: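 Vehicle-treated cultures provide the reference for the growth inhibition reported for compound-exposed, repair-deficient yeast.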
# [2] = NCI Yeast Anticancer Drug Screen. Data for the mec2-1 strain (AID 157); details: S. cerevisiae mec2-1 strain, at 50.0 µM, stronger effect = higher value
# Procedure, shortened: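 Vehicle-treated cultures served as reference for growth inhibition of compound-exposed mec2-1 yeast.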
# [3] = NCI Yeast Anticancer Drug Screen. Data for the sgs1 mgt1 strain (AID 161);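 also: 0% = growth of cultures given vehicle only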; details: S. cerevisiae sgs1 mgt1 strain, at 50.0 µM, stronger effect = higher value
# Procedure, shortened: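 Inhibition of yeast growth, normalised to vehicle-treated controls, is reported for a strain bearing genetic alterations in DNA damage repair.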
# [4] = NCI Yeast Anticancer Drug Screen. Data for the cln2 rad14 strain (AID 165);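 also: 0% = growth equal to vehicle treated cultures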; details: S. cerevisiae cln2 rad14 strain, at 50.0 µM, stronger effect = higher value
# Procedure, shortened: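 Each compound was tested on cln2 rad14 yeast. Inhibition of growth was calculated against vehicle-exposed controls.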
# [5] = NCI Yeast Anticancer Drug Screen. Data for the bub3 strain (AID 167); details: S. cerevisiae bub3 mutant strain, at 50.0 µM, stronger effect = higher value
# Procedure, shortened: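 Mutant yeast screening strain plus compound; vehicle-treated cultures serve as the 0% inhibition reference.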
# [6] = NCI Yeast Anticancer Drug Screen. Data for the mlh1 rad18 strain (AID 175); details: S. cerevisiae mlh1 rad18 strain growth inhibition; at 50.0 µM; stronger effect = higher value
# Procedure, shortened: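 Vehicle-treated cultures served as the reference for growth inhibition in a yeast strain carrying DNA damage repair alterations exposed to each compound.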
SMILES,growth inhibition [1],growth inhibition [2],growth inhibition [3],growth inhibition [4],growth inhibition [5],growth inhibition [6]
CCC(O)CNCc1ccnc2ccc(OC)cc12 (stereo unspecified),3.3%,2.9%,0.45%,-45.4%,-4.1%,-12.1%
COC1OC(CCl)C(Cl)C(OC)C1OC (stereo unspecified),-9.1%,-1.1%,5.6%,-1.5%,-2.5%,14.4%
Nc1nc(O)c(N)c(=O)[nH]1,-18.2%,-16.9%,-15.8%,-17.8%,-4.05%,-20.9%
O=C(CC1=NC2NN(c3ccccc3)C(=O)C2=C1CC(=O)c1ccc(F)cc1)c1ccc(F)cc1 (stereo unspecified),40.2%,20.6%,23.2%,13.1%,5.65%,38.9%
Cc1nc(C)c(C(=O)NNC(N)=S)cc1C(=O)NNC(N)=S,-10.2%,-16.6%,0.95%,-5.6%,-27.6%,-8.9%
O=c1c2ccccc2n2n1Cc1ccccc1C2,38.1%,9.1%,-11.5%,6.95%,12.2%,59.4%
O=C1C(=C(c2ccccc2)N2CCCCC2)C(=O)c2ccccc21,14.9%,-3.6%,15.1%,-7.75%,19.3%,3.2%
Cc1ccc(-n2cnc3c(N/N=C4\SCC(=O)N4c4ccccc4)ncnc32)cc1,41.2%,17.6%,40.2%,15.1%,49.2%,35%
CN1C(=O)N(c2nc3ccccc3[nH]2)C(C)(C)C1=O,5.25%,1.9%,-23.8%,-6.4%,6.35%,18.6%
CCCCNCCCC(C(=O)O)c1ccccc1 (stereo unspecified),2.1%,-3.4%,3.8%,-10.3%,-35.2%,6.75%
CCCCCCCCCCCCCCC/C=C\C(=O)O,15.2%,-5.8%,-3.4%,10.3%,9.45%,1.4%
Cn1c(NCCN2CCCCC2)c(C(=O)/C=C/c2ccccc2)c(=O)n(C)c1=O,15.3%,19.4%,8.65%,17.6%,-1.5%,20.8%
O=C1OC(=O)c2ccc(SCC(O)CCl)c3cccc1c23 (stereo unspecified),99.4% (active),99.5% (active),98.7% (active),95.8% (active),98.9% (active),99.2% (active)
CC(=O)Oc1ccc(NCNc2ccc(OC(C)=O)cc2)cc1,-11.8%,0.95%,-3.2%,-26.6%,-2.25%,-3.35%
CCc1ccc(/C(C#N)=C/c2ccccc2Cl)cc1,21.9%,40.5%,26.4%,10.2%,35.2%,27.1%
Nc1cc2c(cn1)[nH]c1ccccc12,2.9%,-14.8%,-13.8%,-16.4%,5.6%,-2.35%
CCCCCC(CN(C)C)C(O)CCc1ccc(Cl)c(Cl)c1 (stereo unspecified),98.5% (active),79.2% (active),98% (active),98.5% (active),80.5% (active),98.6% (active)
COc1ccc(C(C)=O)cc1CO/N=C1\CSCc2ccccc21,22.9%,12.4%,34.5%,22.4%,48.2%,12.2%
NC(=O)c1nc2ccccc2nc1Nc1ccc(Cl)cc1Cl,29%,10.2%,7.55%,-0.9%,13%,23.2%
C/C(C(=O)O)=C1\N=C(N)NC1=O,-3.25%,-2.9%,-5.5%,-36.9%,-17.9%,-14.4%
O=C(COc1ccccc1)Nc1cccc(C(=O)O)c1,1.2%,13.5%,21.9%,0.9%,36.6%,32.2%

SMILES,growth inhibition [1],growth inhibition [2],growth inhibition [3],growth inhibition [4],growth inhibition [5],growth inhibition [6]
CCC(C)C(CC)C(=O)N(C)C(=O)N(C)C(C)=O (stereo unspecified),-19.2%,33.3%,4.5%,-33.5%,13.7%,12.5%
C=C(Cl)COC(=O)C(C)O (stereo unspecified),3%,-12.2%,-7.55%,24.4%,-7.4%,8.95%
CC(C)c1ccc(C(=O)OCCCc2ccccc2)cc1,8.7%,-5.65%,18.2%,-10.7%,4%,0.8%
N=c1c(C(=O)O)cccn1O,8.1%,-5.1%,9.1%,-50.9%,-6.55%,4.9%
CN1C(=O)c2ccccc2CC12c1ccccc1C(=O)N2C (stereo unspecified),2.8%,-13.6%,22.9%,-0.55%,15.9%,4.45%
Cc1ccc(N=Cc2cccs2)c(Br)c1,-5.7%,-20.1%,-0.2%,6.4%,-0.95%,5.95%
Cc1ccc(Cl)cc1NC(=O)Oc1ccc(C(C)(C)C)cc1Br,54.3%,57.1%,11.7%,1.5%,19.9%,60.2%
CNC(=O)OCc1c(COC(=O)NC)c(C)n(-c2ccc(OC)cc2)c1C,20.9%,3.55%,42.1%,15.8%,31.3%,42.8%
CCC1CCCCCC1=O (stereo unspecified),-34%,-27.2%,-18.6%,-25.4%,-30.4%,-21.3%
COc1ccc(OC)c(CCCC(=O)O)c1,9.6%,7.65%,2.7%,4.35%,2.05%,-8.7%
CCCCCCNC(CC(N)=O)C(=O)O (stereo unspecified),-13.2%,3.85%,11.3%,2.45%,-12.8%,-26.2%
C=CCNC(=S)Nc1ccc(OC(=O)NC(C)(C)C)cc1,2%,29.4%,26.4%,-16.8%,25.3%,0.1%
Cc1cc(=O)oc2c(CNC(Cc3ccccc3)C(=O)O)c(O)ccc12 (stereo unspecified),-39.4%,-40.6%,-24.3%,-21.1%,-22.1%,-69%
O=C(Cl)c1cc2ccccc2c2c(=O)c3ccc4cc5ccccc5cc4c3[nH]c12,-51.6%,-3.2%,-10.4%,-53.8%,-13.2%,-11.6%
CC(C)CC(Nc1ccc2ccccc2c1)C(N)=O (stereo unspecified),-6.9%,-44.4%,10.2%,8.65%,10.8%,-3.4%
Nc1ccc(Cl)cc1Br,6.35%,22.4%,-6.5%,5.5%,-7.05%,8.6%
N#CCCCCCCCCCC#N,-18.9%,-36%,-47.4%,25.9%,-52.5%,11.4%
O=[N+]([O-])c1cc(NC(=S)SCc2ccc3c(c2)OCO3)ccc1Cl,82.7% (active),72.2% (active),76.7% (active),42.8%,56.4%,78% (active)
COc1ccc(Cc2ccc(Cl)cc2)c(OC)c1,3.3%,2.25%,19.8%,15.2%,-12.2%,-5.15%
CC1(C)CCc2c(cc3c(c2O)CCC(C)(C)O3)O1,4.6%,7.6%,-10.7%,12.9%,9.05%,8.45%
